Measured values taken from article PMC7862700, “An all-to-all approach to the identification of sequence-specific readers for epigenetic DNA modifications on cytosine”.

Assays:
Assay in all cases: DAPPL (digital affinity profiling via proximity ligation, sequencing); 10 mM Tris-HCl pH 7.5, 50 mM NaCl, 1 mM DTT, 4% glycerol, room temperature, 30 min; GST-TFs on glutathione beads, 16-mer random dsDNA library, 0.1% formaldehyde crosslink after washing; high values mean tight binding
FEV = target: T1, FEV (Homo sapiens, UniProt Q99581 1-238); details: protein: recombinant; tags: N-terminal GST; dsDNA, one strand shown
T1 sequence: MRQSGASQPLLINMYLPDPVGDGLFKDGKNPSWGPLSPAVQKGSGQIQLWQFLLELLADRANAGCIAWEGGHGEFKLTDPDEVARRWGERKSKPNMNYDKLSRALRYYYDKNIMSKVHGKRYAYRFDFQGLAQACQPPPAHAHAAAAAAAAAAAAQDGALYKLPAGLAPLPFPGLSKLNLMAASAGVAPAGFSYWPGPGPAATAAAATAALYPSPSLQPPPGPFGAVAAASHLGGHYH
In short: (§1)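 Yeast served to express human transcription factors as GST fusions, which were then captured on glutathione beads and labelled with DNA barcodes. Pooled with a tag-only sample, they were incubated with 200 nmole of a 16-mer random double-stranded DNA library for 30 min at room temperature in Tris/NaCl/DTT/glycerol buffer, washed, crosslinked with 0.1% formaldehyde, ligated by proximity, amplified by PCR and sequenced. Dividing each hexamer's read frequency for a factor by its frequency for the tag-only sample gives the binding signal.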

ETV5 = ETV5 (Homo sapiens, UniProt P41161 1-510); details: protein: recombinant; tags: N-terminal GST; dsDNA, one strand shown
ETV5, sequence (P41161 whole entry): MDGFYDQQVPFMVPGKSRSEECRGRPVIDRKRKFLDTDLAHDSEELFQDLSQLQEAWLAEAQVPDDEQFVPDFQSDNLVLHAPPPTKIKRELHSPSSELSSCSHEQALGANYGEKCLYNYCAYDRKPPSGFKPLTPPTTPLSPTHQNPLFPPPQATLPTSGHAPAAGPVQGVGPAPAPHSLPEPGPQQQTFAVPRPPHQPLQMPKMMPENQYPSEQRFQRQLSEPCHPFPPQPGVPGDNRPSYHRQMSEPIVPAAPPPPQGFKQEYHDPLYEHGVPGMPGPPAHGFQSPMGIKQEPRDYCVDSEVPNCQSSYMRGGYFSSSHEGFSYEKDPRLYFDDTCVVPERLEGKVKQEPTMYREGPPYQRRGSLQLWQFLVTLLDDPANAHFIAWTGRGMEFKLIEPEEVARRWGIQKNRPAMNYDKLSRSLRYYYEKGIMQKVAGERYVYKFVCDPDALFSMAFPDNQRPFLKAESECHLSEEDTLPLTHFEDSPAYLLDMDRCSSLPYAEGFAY
In short: as §1

HSF1 = HSF1 (Homo sapiens, UniProt Q00613 1-529); details: protein: recombinant; tags: N-terminal GST; chain copies: 3; dsDNA, one strand shown
HSF1, sequence (Q00613 whole entry): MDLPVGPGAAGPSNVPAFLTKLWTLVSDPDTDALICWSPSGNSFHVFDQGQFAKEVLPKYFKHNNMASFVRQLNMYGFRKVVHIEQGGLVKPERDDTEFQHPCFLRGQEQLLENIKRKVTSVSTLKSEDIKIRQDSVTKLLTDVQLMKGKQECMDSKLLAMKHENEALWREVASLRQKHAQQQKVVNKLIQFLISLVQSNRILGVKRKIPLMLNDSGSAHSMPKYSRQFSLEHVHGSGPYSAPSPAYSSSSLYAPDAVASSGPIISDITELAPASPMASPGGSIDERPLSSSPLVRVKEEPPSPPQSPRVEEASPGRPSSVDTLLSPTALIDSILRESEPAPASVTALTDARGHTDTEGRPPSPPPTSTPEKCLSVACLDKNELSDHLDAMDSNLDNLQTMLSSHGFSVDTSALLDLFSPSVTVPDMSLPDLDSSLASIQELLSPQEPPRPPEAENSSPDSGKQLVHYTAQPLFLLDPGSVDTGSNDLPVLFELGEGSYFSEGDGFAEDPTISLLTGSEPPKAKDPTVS
In short: as §1

SPIC = target: T2, SPIC (Homo sapiens, UniProt Q8N5J4 1-248); details: protein: recombinant; tags: N-terminal GST; dsDNA, one strand shown
T2 sequence: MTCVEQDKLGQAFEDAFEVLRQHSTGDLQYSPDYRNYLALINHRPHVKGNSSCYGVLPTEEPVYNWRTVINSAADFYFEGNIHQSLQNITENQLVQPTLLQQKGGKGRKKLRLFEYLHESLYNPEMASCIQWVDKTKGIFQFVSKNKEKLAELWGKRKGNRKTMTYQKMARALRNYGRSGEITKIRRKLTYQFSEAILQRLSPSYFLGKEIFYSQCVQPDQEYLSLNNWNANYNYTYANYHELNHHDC
In short: as §1

ELF4 = ELF4 (Homo sapiens, UniProt Q99607 1-663); details: protein: recombinant; tags: N-terminal GST; dsDNA, one strand shown
ELF4, sequence (Q99607 whole entry): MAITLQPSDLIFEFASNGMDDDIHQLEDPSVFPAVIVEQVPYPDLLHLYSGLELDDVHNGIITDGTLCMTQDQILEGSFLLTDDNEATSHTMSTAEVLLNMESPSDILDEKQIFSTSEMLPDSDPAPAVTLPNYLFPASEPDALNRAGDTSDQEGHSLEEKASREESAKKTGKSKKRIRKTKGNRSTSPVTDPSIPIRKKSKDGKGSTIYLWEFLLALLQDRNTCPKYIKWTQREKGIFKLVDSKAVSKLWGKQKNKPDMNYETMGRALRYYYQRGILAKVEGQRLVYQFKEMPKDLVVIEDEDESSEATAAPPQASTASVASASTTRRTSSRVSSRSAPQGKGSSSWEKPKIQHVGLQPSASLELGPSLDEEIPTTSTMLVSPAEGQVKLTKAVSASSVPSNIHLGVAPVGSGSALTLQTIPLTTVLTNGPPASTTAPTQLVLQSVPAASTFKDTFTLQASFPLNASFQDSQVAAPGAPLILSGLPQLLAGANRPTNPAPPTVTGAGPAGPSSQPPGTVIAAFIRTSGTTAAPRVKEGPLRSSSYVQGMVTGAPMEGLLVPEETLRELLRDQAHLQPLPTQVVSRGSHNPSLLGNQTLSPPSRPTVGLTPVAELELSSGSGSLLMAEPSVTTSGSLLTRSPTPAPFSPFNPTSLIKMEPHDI
In short: as §1

ELK4 = target: T3, ELK4 (Homo sapiens, UniProt P28324-2 1-405); details: protein: recombinant; tags: N-terminal GST; dsDNA, one strand shown
T3 sequence: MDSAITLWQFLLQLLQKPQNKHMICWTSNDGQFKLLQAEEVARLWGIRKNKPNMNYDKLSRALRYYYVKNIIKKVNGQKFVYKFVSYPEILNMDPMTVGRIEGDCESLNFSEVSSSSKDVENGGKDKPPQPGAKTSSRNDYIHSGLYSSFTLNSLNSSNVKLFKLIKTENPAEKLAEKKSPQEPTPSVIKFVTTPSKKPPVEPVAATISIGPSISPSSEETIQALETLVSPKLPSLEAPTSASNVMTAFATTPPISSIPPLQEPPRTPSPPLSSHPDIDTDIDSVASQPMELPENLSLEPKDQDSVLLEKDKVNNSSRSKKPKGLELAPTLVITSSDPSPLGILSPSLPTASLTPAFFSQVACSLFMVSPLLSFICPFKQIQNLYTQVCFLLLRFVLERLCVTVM
In short: as §1

ETV2 = target: T4, ETV2 (Homo sapiens, UniProt O00321 1-342); details: protein: recombinant; tags: N-terminal GST; dsDNA, one strand shown
T4 sequence: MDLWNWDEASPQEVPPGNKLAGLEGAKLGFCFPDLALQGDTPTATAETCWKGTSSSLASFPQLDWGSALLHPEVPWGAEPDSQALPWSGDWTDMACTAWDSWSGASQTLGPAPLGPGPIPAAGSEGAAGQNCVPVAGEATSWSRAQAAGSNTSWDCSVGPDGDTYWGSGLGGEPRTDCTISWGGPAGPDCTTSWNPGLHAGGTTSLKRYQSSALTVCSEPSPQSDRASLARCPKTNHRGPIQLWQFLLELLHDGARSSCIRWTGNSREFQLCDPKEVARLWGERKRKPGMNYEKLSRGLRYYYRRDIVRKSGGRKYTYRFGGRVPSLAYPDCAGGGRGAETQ
In short: as §1

ELF3 = target: T5, ELF3 (Homo sapiens, UniProt P78545 1-371); details: protein: recombinant; tags: N-terminal GST; dsDNA, one strand shown
T5 sequence: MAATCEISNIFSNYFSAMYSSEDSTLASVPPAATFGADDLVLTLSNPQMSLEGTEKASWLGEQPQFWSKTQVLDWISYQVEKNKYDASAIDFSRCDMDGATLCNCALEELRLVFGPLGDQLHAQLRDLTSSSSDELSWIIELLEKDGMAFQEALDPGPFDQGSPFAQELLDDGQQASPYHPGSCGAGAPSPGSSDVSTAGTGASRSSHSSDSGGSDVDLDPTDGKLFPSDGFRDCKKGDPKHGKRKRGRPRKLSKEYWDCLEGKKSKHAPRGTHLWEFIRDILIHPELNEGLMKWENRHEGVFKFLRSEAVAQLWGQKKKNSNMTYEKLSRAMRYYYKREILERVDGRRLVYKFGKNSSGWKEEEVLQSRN
In short: as §1

ETV1 = ETV1 (Homo sapiens, UniProt P50549 1-477); details: protein: recombinant; tags: N-terminal GST; dsDNA, one strand shown
ETV1, sequence (P50549 whole entry): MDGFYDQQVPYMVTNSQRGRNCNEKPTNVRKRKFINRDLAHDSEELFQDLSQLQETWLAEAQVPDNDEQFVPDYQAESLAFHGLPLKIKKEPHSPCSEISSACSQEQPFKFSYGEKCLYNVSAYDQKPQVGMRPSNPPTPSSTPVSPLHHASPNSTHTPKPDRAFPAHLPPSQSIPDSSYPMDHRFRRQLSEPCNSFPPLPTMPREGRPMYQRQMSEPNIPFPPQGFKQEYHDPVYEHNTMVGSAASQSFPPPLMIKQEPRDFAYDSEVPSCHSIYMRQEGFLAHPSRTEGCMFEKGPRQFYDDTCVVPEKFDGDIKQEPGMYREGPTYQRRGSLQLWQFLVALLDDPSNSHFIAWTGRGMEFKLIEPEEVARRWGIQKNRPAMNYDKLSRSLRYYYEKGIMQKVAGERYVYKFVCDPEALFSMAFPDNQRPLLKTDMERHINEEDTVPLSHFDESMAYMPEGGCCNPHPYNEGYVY
In short: as §1

ERF = target: T6, ERF (Homo sapiens, UniProt P50548 1-548); details: protein: recombinant; tags: N-terminal GST; dsDNA, one strand shown
T6 sequence: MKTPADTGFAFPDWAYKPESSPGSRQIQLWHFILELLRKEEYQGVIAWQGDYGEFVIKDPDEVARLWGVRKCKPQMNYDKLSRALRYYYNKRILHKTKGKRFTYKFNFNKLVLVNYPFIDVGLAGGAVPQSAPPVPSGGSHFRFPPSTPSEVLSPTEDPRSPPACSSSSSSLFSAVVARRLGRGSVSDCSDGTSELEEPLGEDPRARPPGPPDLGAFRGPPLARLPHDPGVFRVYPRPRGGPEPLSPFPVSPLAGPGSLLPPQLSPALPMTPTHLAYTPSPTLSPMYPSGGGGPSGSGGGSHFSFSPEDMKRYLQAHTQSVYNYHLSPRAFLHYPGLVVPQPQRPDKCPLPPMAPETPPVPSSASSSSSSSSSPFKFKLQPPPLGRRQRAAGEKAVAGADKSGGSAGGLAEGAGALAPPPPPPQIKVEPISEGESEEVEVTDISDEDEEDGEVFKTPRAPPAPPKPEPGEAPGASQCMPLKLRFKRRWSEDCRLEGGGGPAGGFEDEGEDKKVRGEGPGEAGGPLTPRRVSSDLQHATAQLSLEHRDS
In short: as §1

ETV3L = target: T7, ETV3L (Homo sapiens, UniProt Q6ZN32 1-361); details: protein: recombinant; tags: N-terminal GST; dsDNA, one strand shown
T7 sequence: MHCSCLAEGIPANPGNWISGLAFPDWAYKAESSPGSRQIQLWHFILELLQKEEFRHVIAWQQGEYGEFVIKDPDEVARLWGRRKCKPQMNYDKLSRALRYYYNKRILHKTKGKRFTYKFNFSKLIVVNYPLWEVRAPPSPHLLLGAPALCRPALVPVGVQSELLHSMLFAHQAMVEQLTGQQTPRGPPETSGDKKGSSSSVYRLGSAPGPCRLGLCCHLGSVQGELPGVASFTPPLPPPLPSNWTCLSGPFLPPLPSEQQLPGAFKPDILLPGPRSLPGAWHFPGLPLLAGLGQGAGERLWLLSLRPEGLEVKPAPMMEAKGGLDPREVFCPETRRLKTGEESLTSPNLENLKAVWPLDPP
In short: as §1

ETS2 = target: T8, ETS2 (Homo sapiens, UniProt P15036 1-469); details: protein: recombinant; tags: N-terminal GST; dsDNA, one strand shown
T8 sequence: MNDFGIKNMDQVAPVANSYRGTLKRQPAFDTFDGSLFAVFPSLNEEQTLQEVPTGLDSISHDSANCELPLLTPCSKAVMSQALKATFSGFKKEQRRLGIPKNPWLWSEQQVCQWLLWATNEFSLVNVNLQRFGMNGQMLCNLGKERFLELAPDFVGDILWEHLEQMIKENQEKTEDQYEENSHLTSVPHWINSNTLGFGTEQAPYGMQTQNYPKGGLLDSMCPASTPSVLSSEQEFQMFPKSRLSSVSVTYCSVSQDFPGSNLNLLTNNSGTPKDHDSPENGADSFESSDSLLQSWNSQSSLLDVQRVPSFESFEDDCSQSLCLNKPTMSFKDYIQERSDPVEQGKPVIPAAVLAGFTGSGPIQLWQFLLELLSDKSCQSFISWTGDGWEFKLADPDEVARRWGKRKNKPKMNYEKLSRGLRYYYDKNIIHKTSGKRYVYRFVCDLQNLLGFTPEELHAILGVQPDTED
In short: as §1

SPDEF = target: T9, SPDEF (Homo sapiens, UniProt O95238 1-335); details: protein: recombinant; tags: N-terminal GST; dsDNA, one strand shown
T9 sequence: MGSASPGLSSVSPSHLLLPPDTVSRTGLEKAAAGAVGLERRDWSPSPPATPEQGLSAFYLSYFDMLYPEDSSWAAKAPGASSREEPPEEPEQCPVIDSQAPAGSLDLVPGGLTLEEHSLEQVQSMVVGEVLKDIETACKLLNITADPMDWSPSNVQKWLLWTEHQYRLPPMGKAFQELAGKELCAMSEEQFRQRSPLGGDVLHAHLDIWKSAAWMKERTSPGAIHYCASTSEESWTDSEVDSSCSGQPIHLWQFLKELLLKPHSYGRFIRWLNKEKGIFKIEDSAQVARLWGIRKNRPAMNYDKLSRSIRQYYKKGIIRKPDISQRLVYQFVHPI
In short: as §1

ETV7 = target: T10, ETV7 (Homo sapiens, UniProt Q9Y603 1-341); details: protein: recombinant; tags: N-terminal GST; dsDNA, one strand shown
T10 sequence: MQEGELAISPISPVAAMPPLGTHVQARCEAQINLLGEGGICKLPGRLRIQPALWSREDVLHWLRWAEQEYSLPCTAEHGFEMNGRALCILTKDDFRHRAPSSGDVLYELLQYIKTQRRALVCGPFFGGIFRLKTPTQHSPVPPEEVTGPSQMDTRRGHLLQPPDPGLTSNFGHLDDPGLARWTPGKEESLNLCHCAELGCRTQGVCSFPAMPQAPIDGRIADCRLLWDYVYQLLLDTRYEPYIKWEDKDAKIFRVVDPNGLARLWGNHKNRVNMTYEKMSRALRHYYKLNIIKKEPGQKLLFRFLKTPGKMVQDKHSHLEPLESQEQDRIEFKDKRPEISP
In short: as §1

ELF5 = target: T11, ELF5 (Homo sapiens, UniProt Q9UKW6-2 1-255); details: protein: recombinant; tags: N-terminal GST; dsDNA, one strand shown
T11 sequence: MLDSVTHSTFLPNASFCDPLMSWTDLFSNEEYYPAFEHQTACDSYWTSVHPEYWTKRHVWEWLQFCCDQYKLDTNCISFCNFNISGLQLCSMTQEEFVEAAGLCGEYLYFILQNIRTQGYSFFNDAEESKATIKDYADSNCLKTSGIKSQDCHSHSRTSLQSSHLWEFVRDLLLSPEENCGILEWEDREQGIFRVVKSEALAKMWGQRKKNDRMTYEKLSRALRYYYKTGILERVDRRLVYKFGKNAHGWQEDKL
In short: as §1

ETV3 = target: T12, ETV3 (Homo sapiens, UniProt P41162-2 1-143); details: protein: recombinant; tags: N-terminal GST; dsDNA, one strand shown
T12 sequence: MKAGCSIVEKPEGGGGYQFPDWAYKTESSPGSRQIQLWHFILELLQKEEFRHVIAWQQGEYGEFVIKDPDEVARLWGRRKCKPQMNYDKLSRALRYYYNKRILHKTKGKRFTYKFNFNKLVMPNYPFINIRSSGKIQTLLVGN
In short: as §1

ETV6 = ETV6 (Homo sapiens, UniProt P41212 1-452); details: protein: recombinant; tags: N-terminal GST; dsDNA, one strand shown
ETV6, sequence (P41212 whole entry): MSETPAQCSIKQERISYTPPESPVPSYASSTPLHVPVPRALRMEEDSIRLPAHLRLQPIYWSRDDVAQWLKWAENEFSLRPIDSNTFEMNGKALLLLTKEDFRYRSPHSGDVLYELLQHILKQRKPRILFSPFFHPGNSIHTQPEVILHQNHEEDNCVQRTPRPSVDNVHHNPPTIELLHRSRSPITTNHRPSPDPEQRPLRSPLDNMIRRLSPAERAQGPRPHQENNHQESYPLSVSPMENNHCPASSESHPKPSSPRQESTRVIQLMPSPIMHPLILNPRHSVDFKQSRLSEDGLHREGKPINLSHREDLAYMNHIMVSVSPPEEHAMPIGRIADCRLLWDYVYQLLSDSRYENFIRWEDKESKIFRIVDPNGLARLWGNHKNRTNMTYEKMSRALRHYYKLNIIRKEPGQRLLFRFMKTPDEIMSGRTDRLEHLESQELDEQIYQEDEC
In short: as §1

Sequence | binding signal (FEV) | binding signal (ETV5) | binding signal (HSF1) | binding signal (SPIC) | binding signal (ELF4) | binding signal (ELK4) | binding signal (ETV2) | binding signal (ELF3) | binding signal (ETV1) | binding signal (ERF) | binding signal (ETV3L) | binding signal (ETS2) | binding signal (SPDEF) | binding signal (ETV7) | binding signal (ELF5) | binding signal (ETV3) | binding signal (ETV6)
CCGTAC | 1.24 fold enrichment (6-mer frequency, TF over GST control) | 1.33 fold enrichment (6-mer frequency, TF over GST control) | 1.06 fold enrichment (6-mer frequency, TF over GST control) | 1.18 fold enrichment (6-mer frequency, TF over GST control) | 1.26 fold enrichment (6-mer frequency, TF over GST control) | 1.36 fold enrichment (6-mer frequency, TF over GST control) | 1.42 fold enrichment (6-mer frequency, TF over GST control) | 1.33 fold enrichment (6-mer frequency, TF over GST control) | 1.34 fold enrichment (6-mer frequency, TF over GST control) | 1.39 fold enrichment (6-mer frequency, TF over GST control) | 1.25 fold enrichment (6-mer frequency, TF over GST control) | 1.32 fold enrichment (6-mer frequency, TF over GST control) | 1.41 fold enrichment (6-mer frequency, TF over GST control) | 1.32 fold enrichment (6-mer frequency, TF over GST control) | 1.46 fold enrichment (6-mer frequency, TF over GST control) | 1.36 fold enrichment (6-mer frequency, TF over GST control) | 1.33 fold enrichment (6-mer frequency, TF over GST control)
CCGTCC | 1.38 fold enrichment (6-mer frequency, TF over GST control) | 1.26 fold enrichment (6-mer frequency, TF over GST control) | 1.03 fold enrichment (6-mer frequency, TF over GST control) | 1.39 fold enrichment (6-mer frequency, TF over GST control) | 1.37 fold enrichment (6-mer frequency, TF over GST control) | 1.28 fold enrichment (6-mer frequency, TF over GST control) | 1.8 fold enrichment (6-mer frequency, TF over GST control) | 1.43 fold enrichment (6-mer frequency, TF over GST control) | 1.38 fold enrichment (6-mer frequency, TF over GST control) | 1.51 fold enrichment (6-mer frequency, TF over GST control) | 1.38 fold enrichment (6-mer frequency, TF over GST control) | 1.38 fold enrichment (6-mer frequency, TF over GST control) | 1.55 fold enrichment (6-mer frequency, TF over GST control) | 1.27 fold enrichment (6-mer frequency, TF over GST control) | 1.36 fold enrichment (6-mer frequency, TF over GST control) | 1.51 fold enrichment (6-mer frequency, TF over GST control) | 1.29 fold enrichment (6-mer frequency, TF over GST control)
